# Shown are actives, neighbours in structure and some others; about 22% of the full set was active somewhere.
# Pf growth 96h: Primary qHTS for delayed death inhibitors of the malarial parasite plastid, 96 hour incubation; Potency, µM (series often up to 28.7 µM), for the others: at the top dose activity change, negative = inhibition, actives largely listed as inhibitors; P. falciparum luciferase reporter growth, 96 h; 320,000 tested, 6.9% active; AID 504834, 2011; note: potency is the fitted concentration of half-maximal effect; % is set by controls: 0 for no effect and ±100 for the full control effect
#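 Compounds incubated with erythrocytes infected by luciferase-expressing P. falciparum (2% hematocrit, 0.05% parasitemia final) for 96 hours, 37 C in 5% CO2. Growth inhibition scored as decreased luciferase luminescence.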
# Cycloheximide cs: Cycloheximide Counterscreen for Small Molecule Inhibitors of Shiga Toxin; AID 2314, 2010; 300,000 tested, 12% active; max response, %; cell reporter, cycloheximide protein synthesis inhibition counterscreen; in the data active = max response mostly above about 13%, no sharp cut-off; inactive = mostly below about 14%; note: read at 38.3 µM for the half of the compounds with a filed dose; 0% is about no effect
# Shiga toxin inh: A qHTS for Small Molecule Inhibitors of Shiga Toxin; inhibition, % at 38.7 µM; 290,000 tested, 9.2% active; Vero cells, Shiga toxin protein synthesis inhibition reporter; in the data active = inhibition mostly above about 28%, no sharp cut-off; inactive = mostly below about 43%; note: 0% is about no effect
# Pf growth 48h: Primary qHTS for delayed death inhibitors of the malarial parasite plastid, 48 hour incubation; Potency, µM (titrated, usually from 28.7 µM), inactives show at the top dose activity change, negative = inhibition, hits mostly inhibitors; AID 504832, 2011; 310,000 tested, 5.9% active; P. falciparum luciferase growth in erythrocytes, 48 h; note: potency is the fitted concentration of half-maximal effect; % is set by controls: 0 for no effect and ±100 for the full control effect
#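 Read-out is firefly luciferase luminescence from an integrated reporter in P. falciparum, so falling signal marks reduced parasite growth. Infected erythrocytes were at 2% hematocrit and 0.1% parasitemia (final) in Albumax-supplemented RPMI 1640.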
# LmPK inhibitor: qHTS Assay for Inhibitors of Leishmania Mexicana Pyruvate Kinase (LmPK). Potency, µM (series often up to 57.5 µM), without a hit: at the highest dose activity change, negative = inhibition, most hits filed as inhibitors. 290,000 tested, 0.37% active. AID 1721, 2009. purified LmPK, Kinase-Glo ATP luminescence, 1 h; note: potency is the fitted concentration of half-maximal effect; % is set by controls: 0 for no effect and ±100 for the full control effect
# Target sequence (Q27686 whole entry, looked up): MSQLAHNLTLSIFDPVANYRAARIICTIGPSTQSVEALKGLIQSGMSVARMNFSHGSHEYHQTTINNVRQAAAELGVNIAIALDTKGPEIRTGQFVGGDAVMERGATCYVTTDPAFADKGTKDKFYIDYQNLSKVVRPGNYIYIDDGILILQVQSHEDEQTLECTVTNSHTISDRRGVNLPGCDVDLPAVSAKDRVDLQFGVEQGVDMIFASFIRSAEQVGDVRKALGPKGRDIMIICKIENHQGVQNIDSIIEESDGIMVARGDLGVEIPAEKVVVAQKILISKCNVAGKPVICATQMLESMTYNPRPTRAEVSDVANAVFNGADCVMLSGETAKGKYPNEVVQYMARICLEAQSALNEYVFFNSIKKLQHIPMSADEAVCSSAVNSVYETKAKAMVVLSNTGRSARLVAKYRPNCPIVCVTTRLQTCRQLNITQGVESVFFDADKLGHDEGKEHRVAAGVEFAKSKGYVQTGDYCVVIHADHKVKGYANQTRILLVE
#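 0.1 nM LmPK, 0.5 mM PEP, 0.1 mM ADP; 50 mM imidazole pH 7.2, 7 mM MgCl2, 50 mM KCl; 1 h RT. Kinase-Glo luminescence readout, normalized to no-enzyme (full inhibition) and uninhibited wells.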
# * marks the source's active call; other numbers are inactive results; i = inactive; ? = inconclusive; nt = no result shown; [ ] = remark or other dose. Unless noted, calls come from the whole dose curve; as a rule, active = well fitted inhibition curve with a large enough effect; inconclusive = small, poorly fitted or top-dose-only effect, or another doubt; inactive = no such curve, though single readings can be large or run the other way.
SMILES,Pf growth 96h,Cycloheximide cs,Shiga toxin inh,Pf growth 48h,LmPK inhibitor
COC(=O)C(C)Oc1ccc2c(c1)O/C(=C\c1ccco1)C2=O (stereo not given),3%,37*,71*,7%,-1%
CCOc1ccc(CNCc2ccccc2Cl)cc1,-21%,32*,51*,30%,0%
CCCOc1ccc2[nH]cc(C(=O)O)c(=O)c2c1,15µM*,-4,-2,9%,-2%
CC(C)(C)CC(=O)Nc1nnc(-c2cccs2)s1,?,43*,67*,87%,3%
Cc1c(C(=O)N(Cc2ccccc2)C(C)C)oc2ccc(S(=O)(=O)N3CCOCC3)cc12,11%,1,-6,?,8%
O=[N+]([O-])c1cccc(-c2ccc(C(=S)N3CCN(c4ccccc4)CC3)o2)c1,6%,2,-3,7%,1%
CCOC(=O)C(C)Sc1nc(=O)n2ccccc2n1 (stereo not given),?,-2,-1,-5%,0%
O=Cc1ccc(OCC(=O)NCC2CCCO2)cc1 (stereo not given),5%,-2,-8,0%,-2%
C=CCOc1ccc(CNc2ccc3[nH]c(=O)[nH]c3c2)cc1,?,1,22,?,3%
O=C(NCCC1=CCCCC1)c1ccc(=O)oc1,?,-3,-3,7%,1%
COc1ccc(NC(=O)C(=O)NCCC2CCCCN2S(=O)(=O)c2ccccc2)cc1 (stereo not given),?,nt,nt,-30%,nt
COc1cccc(NC(=O)CSc2nc(C)cs2)c1,nt,14,21,17%,1%
Oc1ccc(-c2csc(Nc3ncccn3)n2)cc1,4.1µM*,39*,122*,377%,-4%
O=C(COC(=O)c1ccccc1NCCO)NCC1CCCCC1,36%,nt,nt,10%,nt
CCCn1c(=O)c(C(=O)c2ccccc2)nc2ccccc21,57%,-4,15,10%,2%
CN(C)c1ccc(C(=O)C(=O)c2ccccc2)cc1,?,49*,67*,52%,10%
Cc1cc(C)c2nc(N(CCN(C)C)C(=O)c3ccc(S(=O)(=O)N(C)CC4CCCO4)cc3)sc2c1 (stereo not given),?,22*,58,-11%,2%
O=C(NCCc1ccccn1)c1ccc(OC2CCN(CCc3ccccc3)CC2)cc1,8%,42*,65*,45%,-10%
CC1=[N+](C)c2c(ccc3cccnc23)C1(C)C,45%,-1,1,?,-6%
O=C(N/N=C1/CCc2ccccc21)C1CC1,55%,33*,92*,26%,-4%
Cc1ccc(C)c(S(=O)(=O)N2CCCOC2CNC(=O)C(=O)NCc2ccc3c(c2)OCO3)c1 (stereo not given),?,1,3,-17%,-1%
CCc1nccn1CCC(=O)N1CCc2c([nH]c3ccccc23)C1CC(C)C (stereo not given),?,-2,4,?,5%
O=C(Cc1cccs1)N/N=C\c1ccc(O)cc1,113%,32*,51*,14%,2%
O=C(Nc1ccccc1)c1c2c(nc3ccccc13)CCCC2,?,1,28,-7%,0%
COc1ccccc1C(=O)OCC(=O)c1cccc([N+](=O)[O-])c1,25%,28*,-9,32%,-4%
SMILES,Pf growth 96h,Cycloheximide cs,Shiga toxin inh,Pf growth 48h,LmPK inhibitor
Cc1ccc(C(=O)Cn2c(=N)n(N)c3ccccc32)cc1,293%,46*,81*,57%,-1%
Cc1cc(C=C2C(=O)NC(=S)NC2=O)c(C)n1C1CCCC1,-8%,43*,71*,10%,-11%
CC(C)C[C@H]1CN=C(Nc2ccccc2)N1CC1CCC(C(C)(C)C)CC1 (stereo not given in full),7.4µM*,nt,nt,8.3µM*,nt
O=C(/C=C/c1ccc(Cl)cc1Cl)Nc1ccncc1,-5%,50*,96*,21%,-1%
c1ccc(-c2n[nH]c3c2oc2ccccc23)cc1,nt,53*,72*,nt,nt
COc1ccc(N=C2NC(=O)S/C2=C\c2ccc(N(C)C)cc2)cc1,106%,34*,60*,73%,-8%
O=C1NC(=Nc2ccccc2)S/C1=C/c1cccnc1,29%,15,23,8%,16%
COc1ccc(C(=O)N/C(=C\c2ccco2)C(=O)OCc2ccco2)cc1,-15%,34*,93*,7%,-3%
COc1cccc(COC(=O)c2ccc3c(=O)n4c(nc3c2)CCC4)c1OC,?,nt,nt,13µM*,nt
NS(=O)(=O)c1ccc(CNS(=O)(=O)Cc2ccc(Cl)cc2)cc1,?,-1,-11,18%,-4%
Cc1ccc(NC(NC(=O)OCCn2c([N+](=O)[O-])cnc2C)C(Cl)(Cl)Cl)cc1 (stereo not given),?,-1,-13,5.2µM*,4%
O=C(NCCOC(=O)c1ccccc1)c1ccccc1,?,nt,nt,-20%,nt
CC(C)OC(=O)NCCOC(=O)Nc1ccccc1Cl,10%,20,12,9%,2%
C/C(=N\NC(=O)c1ccccc1-n1cccc1)C1CC1,72%,-3,-4,23%,1%
Cc1ccc(Cn2ncn(-c3ccccc3)c2=O)cc1,62%,19*,30,20%,-2%
C[C@H](NC(=O)c1nc[nH]c1C(=O)NC(c1ccccc1)c1ccccc1)C(=O)OCc1ccccc1,?,-6,-7,10µM*,4%
CCC(Cc1ccccc1)NC(=O)CCn1cccc1 (stereo not given),5.9µM*,-6,4,13%,-4%
COc1ccc(-c2csc(NC(=O)C3CCCO3)n2)cc1 (stereo not given),68%,43*,82*,79%,1%
CCOc1ccc(-c2nc3ccccc3c(=O)o2)cc1,22%,15*,21,122%,?
Cc1ccc2nc(C(=O)N3CCCC(Nc4ccc(F)cc4)C3)cn2c1 (stereo not given),68%,28*,81*,42%,-7%
Cc1ccc(CSc2nnc(SCC(=O)N/N=C/c3ccc(C(=O)O)cc3)s2)cc1,142%,13*,37,155%,-2%
Cc1oc(CC(C)C)cc1C(=O)Nc1ccc(C(=O)O)cc1,-20%,57*,43,26%,0%
CCOc1ccc(NC2=CC(=O)CC(c3ccco3)C2)cc1 (stereo not given),19%,11,33,?,-5%
O=C(c1ccc2c3n(nc2c1)-c1ccccc1CO3)N1CCCCC1,-21%,29*,80*,230%,6.3µM*

# Screens deposited in PubChem by National Center for Advancing Translational Sciences (NCATS).
